Consider 45 molecules from ChEMBL document CHEMBL3988442, “University of Dundee, Small-Polar-MMV Screening Library” (2021).

The target of experiment [1] is T1, Aspartate--tRNA(Asp/Asn) ligase (Mycobacterium tuberculosis (strain ATCC 25618 / H37Rv)) (UniProt P9WFW3). Note: in the data most compounds retested in dose-response had high values.
T1 sequence (whole entry): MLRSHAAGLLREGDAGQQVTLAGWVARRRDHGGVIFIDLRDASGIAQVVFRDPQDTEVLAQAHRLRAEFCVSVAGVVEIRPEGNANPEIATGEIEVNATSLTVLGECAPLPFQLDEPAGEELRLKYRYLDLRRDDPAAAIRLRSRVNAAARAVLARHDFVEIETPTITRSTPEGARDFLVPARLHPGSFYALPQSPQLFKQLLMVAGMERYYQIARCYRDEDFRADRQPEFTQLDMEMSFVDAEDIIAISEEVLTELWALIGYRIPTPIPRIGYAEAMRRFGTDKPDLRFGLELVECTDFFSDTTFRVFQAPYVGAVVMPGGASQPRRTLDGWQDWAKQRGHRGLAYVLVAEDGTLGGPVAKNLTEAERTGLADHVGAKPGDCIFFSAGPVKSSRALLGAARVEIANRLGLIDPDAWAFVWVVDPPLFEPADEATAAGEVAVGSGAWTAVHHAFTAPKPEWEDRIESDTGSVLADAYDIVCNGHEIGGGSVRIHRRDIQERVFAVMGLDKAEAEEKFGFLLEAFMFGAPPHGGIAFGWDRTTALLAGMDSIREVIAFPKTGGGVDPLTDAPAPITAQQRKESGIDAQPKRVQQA
Put plainly: Assay for Asp RNA synthetase-1 from Mycobacterium tuberculosis. The experiment is classed as functional. Set-up: scale not given: direction of the effect not stated beside the values. The conditions noted are these: 30 µM.

Experiment [2] has as its target Shiga toxin 2 (Escherichia coli O157:H7) (UniProt P09385+P09386). Put plainly: E. coli 0.157:H7 Shiga Toxin SOP - stx2 screening assay. The experiment is classed as functional. Further details: scale not given: direction of the effect not stated beside the values. The conditions noted are these: 30 µM.

As for `O=c1cc(CN2CCCC2)nc2n1CCCN(Cc1ccsc1)C2`, the Percent Effect was -4.85% in experiment [1] and -22.4% in experiment [2].

Turning to `Cc1cnn(CCC(=O)N2C[C@H]3CC[C@@H]2CN(CC(=O)N(C)C)C3)c1`, the Percent Effect in experiment [1] was 4.25%; in experiment [2], -21.6%.

With `Cc1ncc(CN2Cc3ccccc3O[C@]3(CC[C@H](CO)CC3)C2)cn1`, the Percent Effect was 0.551% in experiment [1] and 18.1% in experiment [2].

Regarding `CCNc1cc2c(nn1)CCN(C(=O)c1ccc3cc[nH]c3c1)C2`, the Percent Effect is 2.23% in experiment [1] and -3.04% in experiment [2].

For `O=C(NCCCN1CCOCC1)c1cc(-c2ccco2)[nH]n1`, the figures for the Percent Effect in experiment [1] and in experiment [2] were -0.98% and -21.1%, respectively.

Regarding `Cc1cnn(C2CCCN(C(=O)CCCOc3cccc(F)c3)C2)c1` (stereo not given), the Percent Effect is -4.03% in experiment [1] and 11.8% in experiment [2].

In the case of `Cc1noc(C)c1C(=O)N1C[C@H]2CCC[C@@]2(COc2ccccn2)C1`, the Percent Effect was determined as 4.65% in experiment [1] and 2.11% in experiment [2].

On to `CN(C)C(=O)CN1C(=O)CCC12CCN(Cc1cccn1C)CC2`, for which the Percent Effect in experiment [1] amounted to 4.89%; in experiment [2], 0.848%.

In the case of `CC(C)N1CCOCC2(CN(Cc3nccs3)CCO2)C1` (stereo not given), the Percent Effect in experiment [1] is 2.14%; in experiment [2] it was -11.3%.

For `CNc1nc2c(c(C(=O)N3CCCC3)n1)CN(Cc1nccn1C)CC2`, the Percent Effect was 1.96% in experiment [1] and -4.2% in experiment [2].

Take `CC(C)COC(C)C(=O)N1CCN(S(C)(=O)=O)CC1` (stereo not given): the figures for the Percent Effect in experiment [1] and in experiment [2] were -6.93% and -2.13%, respectively.

In the case of `c1cnnc(N2CCCC2CNCc2nc(-c3ccsc3)no2)c1` (stereo not given), the values for the Percent Effect in experiment [1] and in experiment [2] were -0.433% and -0.726%, respectively.

Take `Cc1ccc(CNC(=O)NCc2cccnc2N(C)C)s1`: the Percent Effect is -3.67% in experiment [1] and 1.79% in experiment [2].

Turning to `CCc1n[nH]c(C2CN(C(=O)c3nc(C)n4ccccc34)CCO2)n1` (stereo not given), the Percent Effect in experiment [1] is 2.55%; in experiment [2] it was -2.71%.

With `Cc1nnc([C@@H]2CC[C@@H]3[C@@H](CCN3S(=O)(=O)c3cccnc3)O2)o1`, the Percent Effect in experiment [1] came out at 7.29%; in experiment [2] it was 8.32%.

As to `Cn1c(Cn2ccnc2)nnc1C1CCCN(C2CCCCC2)C1` (stereo not given), the Percent Effect is -2.02% in experiment [1] and -14.9% in experiment [2].

For the molecule `O=C(Cn1cccnc1=O)NC(Cc1cccs1)c1ccccn1` (stereo not given), the Percent Effect was -0.372% in experiment [1] and -0.987% in experiment [2].

Regarding `Cc1ccc([C@]2(O)CC[C@H]3CN(Cc4cccc(Cl)c4Cl)C[C@H]32)nc1`, the Percent Effect in experiment [1] came to 7.16%; in experiment [2] it was 6.78%.

For the molecule `O=C(c1cccc(NCCO)c1)N1CCOCC1`, the Percent Effect was 7.13% in experiment [1] and -69.6% in experiment [2].

In the case of `CC(NC(=O)NCc1ccoc1)c1ccc2c(c1)CCC(=O)N2` (stereo not given), the Percent Effect in experiment [1] was -9.2%; in experiment [2], -43.2%.

`Cc1ccc(C(=O)N2CCCS2(=O)=O)cc1Cl`: the Percent Effect was -5.6% in experiment [1] and -5.68% in experiment [2].

Consider `CC(C)n1ccnc1C1CCN(C(=O)C2COc3ccccc3O2)CC1` (stereo not given), for which the Percent Effect in experiment [1] is -1.53%; in experiment [2], 13.2%.

Regarding `CC(=O)c1cc(CN2C[C@H]3CC[C@@H]2CN(S(=O)(=O)N(C)C)C3)cs1`, the Percent Effect in experiment [1] was -1.45%; in experiment [2] it was -57.1%.

As to `Cc1nc(CN2CC3(CCN(c4ncc(F)cn4)C3)CC2=O)cs1` (stereo not given), the Percent Effect was 3.16% in experiment [1] and -4.09% in experiment [2].

With `COc1ccc(-c2nc(CN3CCCC3Cn3cccn3)no2)cc1` (stereo not given), the figures for the Percent Effect in experiment [1] and in experiment [2] were -3.19% and -24.1%, respectively.

On to `COCCOc1ncccc1CNCc1c(C)nn(C)c1N(C)C`, for which the Percent Effect in experiment [1] is -5.91%; in experiment [2], 7.43%.

`O=C(Nc1cc(C(F)(F)F)c[nH]c1=O)c1ccco1`: the Percent Effect in experiment [1] is -2.75%; in experiment [2] it was 5.24%.

`COCCc1noc(CNC2CCSC2)n1` (stereo not given): the values for the Percent Effect in experiment [1] and in experiment [2] were -5.83% and 6.26%, respectively.

As for `O=C(NCC1CC1)C1=NOC2(CCN(Cc3ccc4c(c3)OCO4)C2)C1` (stereo not given), the Percent Effect is 2.18% in experiment [1] and -49.8% in experiment [2].

Turning to `COc1ccc(-c2nc(CN3CC(n4nc(C)cc4C)C3)no2)cc1`, the Percent Effect in experiment [1] is 5.02%; in experiment [2], -49.6%.

On to `Cn1cc(CN2CCCC3(CCCN3S(C)(=O)=O)C2)cn1` (stereo not given), for which the Percent Effect was 6.18% in experiment [1] and -11.1% in experiment [2].

In the case of `NC(=O)C1CN(C(=O)Nc2ccccc2SC(F)(F)F)CCO1` (stereo not given), the results for the Percent Effect in experiment [1] and in experiment [2] were -5.1% and -11.7%, respectively.

In the case of `CC(C)NC(=O)Nc1ccc(CNCc2cccc(OC(F)F)c2)cc1`, the Percent Effect is 4.98% in experiment [1] and -103% in experiment [2].

For `Cc1nc(C)c(C(=O)N2CCCC2c2nnc3n2CCCCC3)s1` (stereo not given), the Percent Effect in experiment [1] was -7.53%; in experiment [2], -17.2%.

As to `COCC1CCN(C(=O)c2cccc(S(=O)(=O)NC3CCCC3)c2)C1` (stereo not given), the values for the Percent Effect in experiment [1] and in experiment [2] were -0.437% and -4.97%, respectively.

Take `COC(=O)C(C)(C)NC(=O)C1CC(=O)N(C2CCCC2)C1` (stereo not given): the Percent Effect is 0.137% in experiment [1] and -3.28% in experiment [2].

Turning to `Cc1nn(C)c(C)c1C1CCCN1Cc1nc(-c2ccco2)no1` (stereo not given), the Percent Effect in experiment [1] is -6.56%; in experiment [2], -26.9%.

`CN(C)CCO[C@@H]1CC[C@H]2[C@H]1OCCN2C(=O)COc1ccccc1`: the values for the Percent Effect in experiment [1] and in experiment [2] were 1.51% and -12.1%, respectively.

For the molecule `O=C(c1ccc(F)cc1F)N1C[C@@H](O)[C@H](N2CCOCC2)C1`, the Percent Effect is 4.46% in experiment [1] and -20.4% in experiment [2].

Consider `Fc1ccc(-c2nnc(CN3CCCC3Cn3cncn3)o2)cc1` (stereo not given), for which the values for the Percent Effect in experiment [1] and in experiment [2] were -1.49% and -12.6%, respectively.

With `Cc1ccn(-c2ccccc2NCc2ncc[nH]2)n1`, the Percent Effect in experiment [1] was -0.604%; in experiment [2] it was -13.8%.

As to `COc1ccc(Br)c(C(=O)NCC2CCN(C(=O)c3ccoc3)CC2)c1`, the Percent Effect is -5.03% in experiment [1] and 0.84% in experiment [2].

Take `CC(C)N1CCCC2(CCN(C(=O)CCCn3cncn3)C2)C1=O` (stereo not given): the values for the Percent Effect in experiment [1] and in experiment [2] were -0.717% and 11.1%, respectively.

As to `c1ccc(Cn2cc(CNCC3CCCN3c3cccnn3)cn2)cc1` (stereo not given), the results for the Percent Effect in experiment [1] and in experiment [2] were 8.82% and 22.8%, respectively.

Take `Cc1cc(CN2CCOC(CN(C)C)C2)no1` (stereo not given): the Percent Effect was 1.81% in experiment [1] and 26.2% in experiment [2].
